KKLEB tox: cytotoxicity in KKLEB CF airway cells, primary screen, cytotoxicity control for CF NF-kB inhibitor project, cell-based, uHTS, fluorescence assay plates; KKLEB CF airway cells viability, ATPlite luminescence, overnight; stronger effect = lower value; cells stimulated with P. aeruginosa culture filtrate; activity change (cytotoxicity), % at 5 µM; 360,000 tested, 0.36% active; AID 602141, 2011;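 active means corrected activity change at or below -50% at 5 µM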
TWEAK Fn14 block: inhibitors of TWEAK-Fn14 signaling, primary screen, luciferase reporter cells, uHTS; TWEAK-stimulated Fn14 reporter cells, luciferase luminescence, 8 h; inhibition, % at 10 µM; 360,000 tested, 2% active; AID 1159606, 2016; in the data active means inhibition above about 50%
CF NFkB inh: inhibitors of PAF-induced NF-kB signaling, primary screen, cell-based, GFP fluorescence, uHTS | KKLEB NF-kB-GFP reporter, GFP fluorescence overnight | inhibition, % at 5 µM | 360,000 tested, 0.86% active | AID 588850, 2011;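 active means at least 50% inhibition at 5 µM, scaled per plate between neutral and stimulator controls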;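 further: PAF is a Pseudomonas aeruginosa culture filtrate used as stimulus; plate controls were PAF-stimulated DMSO wells for no effect and unstimulated DMSO wells for full effect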
TROY NFkB inh: inhibitors of TROY-driven NF-kB signaling, primary screen, Q293 LMP1-TROYcd cells, NF-kB luciferase, uHTS; Q293 LMP1-TROYcd NF-kB luciferase reporter, 4 h; inhibition, % at 10 µM; 360,000 tested, 0.98% active; AID 1347056, 2019;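 active means compounds whose plate-normalised and pattern-corrected inhibition of the luciferase reporter signal at the single screening dose is 50% or more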
HIF-2a inh: HIF-2a reporter inhibitors, primary screen, luminescence, 786-0 RCC cells; 786-0 RCC cells HIF-2a reporter, luciferase luminescence, overnight; inhibition, % at 18.8 µM; 360,000 tested, 0.72% active;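 active means inhibition of the luminescence signal of 40% or more relative to plate controls, in a single-dose primary screen at 18.75 µM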
Peg3 promoter: Peg3 promoter-driven luciferase inhibitors, primary screen, cell-based, HeLa, luciferase luminescence | HeLa PEG-Prom luciferase reporter, overnight | inhibition, % at 20 µM | 360,000 tested, 1.7% active;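 active means inhibition of at least 50% at 20 µM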
Mdm2 MdmX conf: retested Mdm2-MdmX interaction blockers, confirmation, cell-based, luminescence, single concentration, set 2; SaOS-2 split-luciferase Mdm2/MdmX complementation; 740 tested, 99% active; shares compounds with HIF-2a inh; inhibition, % at 8 µM;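 active means mean inhibition of the luminescence signal across two replicates at or above 26 percent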
HIF-2a inh conf: HIF-2a reporter inhibitor retest, confirmation, luminescence, 786-0 RCC cells; shares compounds with HIF-2a inh; HIF-2a luciferase reporter luminescence, overnight; inhibition, % at 18.8 µM; 1,800 tested, 56% active;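 active means mean inhibition across four replicates of at least 40 percent at the single tested concentration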
HIF-1a counter: HIF-1a luciferase reporter signal reduction – MiaPaCa-2 cells, single concentration, counter-screen for HIF-2a inhibitor project, confirmation; shares compounds with HIF-2a inh; 1,800 tested, 72% active; inhibition, % at 18.8 µM; MiaPaCa-2 HIF-1a luciferase reporter, desferoxamine, overnight;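 active means mean inhibition of the reporter signal across four replicates at the single tested dose of 50% or more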
Starred values were filed as active, the others as inactive; x = no result shown. An excerpt weighted towards active compounds, which were near 4% of everything screened.

SMILES	KKLEB tox	TWEAK Fn14 block	CF NFkB inh	TROY NFkB inh	HIF-2a inh	Peg3 promoter	HIF-2a inh conf	HIF-1a counter	others
CON(C)C(=O)CC1(CN(Cc2ccccc2)C(=O)OC(C)(C)C)CCCCC1	-5	-12	10	1	7	10	x	x
COc1ccc(-c2csc(NC(=O)CCN3C(=O)C4CC=CCC4C3=O)n2)cc1OC (centres undefined)	-28	-14	30	-22	-2	19	x	x
Cc1ccc(SCC(=O)Nc2ccc(N3CCN(c4ccccc4)CC3)c(F)c2)cc1	-3	-4	8	7	5	7	x	x
C=CS(=O)(=O)N(Cc1ccccc1Br)[C@H](CO)Cc1ccccc1	-39	51*	45	14	44*	84*	35	70*
O=[N+]([O-])/C=C/c1cn(Cc2ccc(Cl)cc2)c2ccccc12	5	37	25	29	51*	81*	29	85*
COC(=O)C1=C(C)N(Cc2ccccc2)C(=NCc2cccc(C(F)(F)F)c2)N[C@H]1c1cccc(C(F)(F)F)c1	-29	6	16	15	1	99*	x	x	Mdm2 MdmX conf=102*
O=S(=O)(c1ccccc1)N(F)S(=O)(=O)c1ccccc1	3	12	-1	-9	13	-2	x	x
Oc1ccccc1N=Nc1nc(-c2ccccc2)c(-c2ccccc2)[nH]1	2	33	81*	21	17	49	x	x	Mdm2 MdmX conf=87*
N#C/C(=C/c1cccc(O)c1)C(=O)NCc1ccc(Cl)cc1	-9	19	19	-2	77*	-11	30	46
Nc1ccc(C2(c3ccc(N)cc3)c3ccccc3C(=O)c3ccccc32)cc1	1	16	21	23	42*	44	33	55*
COc1cccc(/C=N/Nc2cc(-n3nc(C)cc3-c3ccccc3)ncn2)c1O	-19	61*	48	26	16	52*	x	x	Mdm2 MdmX conf=91*
CCCNC(=O)C1(C)CCCN(Cc2ccc(-n3ccnc3)cc2)C1 (centres undefined)	19	-10	2	-3	-1	5	x	x
COc1ccc(Cl)cc1C(=O)OCC(=O)NCCNC(=O)COC(=O)c1cc(Cl)ccc1OC	-23	2	-32	-24	4	3	x	x
CCOc1ccc(/C=N/N2C(=O)C(CC(=O)Nc3ccc(F)cc3F)SC2=NC)cc1OC (centres undefined)	3	-2	10	7	49*	14	-4	-6
CC(=O)Nc1ccc(N2C(=O)CSC2c2cccc(Br)c2)cc1 (centres undefined)	2	0	-6	6	21	2	x	x
O=S(=O)(CCSc1nc2ccccc2s1)c1nc2ccccc2s1	-43	83*	73*	69*	57*	58*	25	69*	Mdm2 MdmX conf=103*
CCc1ccc(-c2cn3nc(C)c(C)nc3n2)cc1	-9	60*	-4	16	66*	71*	91*	84*
O=C(Nc1nncs1)c1cc2c(s1)CCC2	-15	-21	5	-59	-184	-181	x	x
CCOC(=O)[C@@H]1[C@H]2COc3ccc(Br)cc3[C@@H]2N2C(=O)N(c3ccc(C)cc3)C(=O)[C@]12C	-11	-9	1	6	11	2	x	x
CCOc1ccc(/C=C/[N+](=O)[O-])c2ccccc12	-23	-12	7	-19	89*	99*	39	105*
CCCn1nc([N+](=O)[O-])c(C(C#N)c2nc3ccccc3s2)c(Cl)c1=O (centres undefined)	-55*	77*	30	46	52*	47	x	x	Mdm2 MdmX conf=100*
COc1ccc(NC(=O)/C=C/c2cc(Br)ccc2OC)cc1	-8	26	-13	7	-11	10	x	x
Cc1cc(NC(=O)CSc2nc3c(sc4ccccc43)c(=O)n2CCc2ccccc2)n[nH]1	-15	0	18	-32	6	3	x	x
COc1cc2c(cc1OC)C(C)N(C(=O)Nc1ccc(F)cc1)CC2 (centres undefined)	2	-4	5	-10	6	19	x	x
COc1ccc(S(=O)(=O)N2CCCCC2)cc1NC(=O)CCC(=O)N1CCC(c2ccccc2)=N1	-3	5	-5	-5	3	-3	x	x
SMILES	KKLEB tox	TWEAK Fn14 block	CF NFkB inh	TROY NFkB inh	HIF-2a inh	Peg3 promoter	HIF-2a inh conf	HIF-1a counter	others
Cc1nnnn1/C(=C\c1ccccc1)C(=O)OCC(=O)Nc1ccc(Cl)cc1F	-70*	70*	84*	65*	88*	98*	96*	56*
Cc1c(CCC(=O)N[C@@H](C)C(=O)O)c(=O)oc2cc3occ(-c4ccccc4)c3cc12	-2	-2	-2	10	26	6	x	x
COc1ccc(C(=O)c2c(C(F)(F)F)oc3c2C(=O)c2ccccc2C3=O)cc1	-83*	71*	88*	35	27	99*	x	x	Mdm2 MdmX conf=97*
Cc1ccccc1-c1nnc(SCC(=O)Nc2cccnc2Cl)o1	1	3	20	-41	-30	-52	x	x
Cc1nc([N+](=O)[O-])c(SCC(N)=O)n1Cc1ccccc1	7	2	4	10	13	7	x	x
CCn1c(/C=C/Nc2ccccc2)[n+](CC)c2cc(Cl)c(Cl)cc21	-34	-24	22	17	68*	104*	-3	88*
O=C(NCCCN1CCOCC1)c1ccc(-n2nc(C(F)(F)F)cc2-c2cccs2)cc1	-24	4	45	27	45*	55*	30	66*
Cn1c(SCC(=O)NCCc2ccccc2)ncc(C(=O)Nc2ccc(F)cc2)c1=O	2	28	5	10	19	-10	x	x
c1ccc(Cn2ccnc2C2OCCO2)cc1	2	11	6	-18	0	3	x	x
COc1cccc(NC(=O)CN(C)C(=O)c2c(C)nn(CC(C)C)c2Cl)c1	8	5	-5	-22	-6	4	x	x
